Source: PubChem
IL1B secr inh: inflammasome signaling inhibition, IL-1 beta readout; activity change, % at 57.5 µM; THP-1 LPS/ATP IL-1B secretion, AlphaLISA, 16 h; stronger effect = lower value; 360,000 tested, 4.7% active; in the data active = activity change below about -50%; inconclusive = mostly about -30% to -49%
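THP-1 cells pretreated 1 hr with compounds (up to 57.5 uM final), then stimulated with LPS (250 ng/mL final) plus ATP (1.25 mM final); secreted IL-1B measured by AlphaLISA after 16 hr, decreased signal indicating inhibition.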
HT1080-NT tox: kills 2HG-producing HT-1080-NT fibrosarcoma cells. HT-1080-NT fibrosarcoma viability, CellTiter-Glo ATP luminescence, 48 h. Potency, µM (titrated, usually from 46.1 µM), hits mostly cytotoxic. 360,000 tested, 1.6% active;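 note: NT is the 2HG producing partner of a matched IDH1 knockdown line; nearly all actives have a fitted effect of over 55% in size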
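Luminescent CellTiter-Glo readout after 48 hours of compound exposure at 37 degrees C defined viability of HT-1080-NT cells. Activity was normalized to DMSO wells and cell-free media wells; concentration-response curves were fitted and assigned curve classes.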
HT1080 IDH1KD tx: toxicity to HT-1080 IDH1 knockdown cells (counter line); 360,000 tested, 2% active; Potency, µM (series often up to 46.1 µM), hits mostly cytotoxic; HT-1080 IDH1 knockdown viability, ATP luminescence, 48 h
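Luminescent ATP read-out (CellTiter-Glo, 10 min at room temperature) after 48 h compound exposure at 37 °C gave viability of IDH1-knockdown HT-1080 cells. Activity was normalised to DMSO and cell-free wells, then fitted as concentration-response curves.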
DT40 TDP1 no CPT: qHTS for Inhibitors of human tyrosyl-DNA phosphodiesterase 1 (TDP1): qHTS in cells in absence of CPT; DT40 Tdp1-/- hTDP1 cells, no CPT, ATP luminescence, 48 h; 420,000 tested, 15% active; Potency, µM (series often up to 46.2 µM), hits mostly inhibitors; note: nearly all actives have a fitted effect of over 55% in size
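Luminescent ATP content (CellTiter-Glo) served as the growth readout. Knockout chicken DT40 cells expressing human TDP1 were exposed to compounds without camptothecin for a minimum 48 hr at 37 °C.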
TDP1 cell CPT: growth inhibition of DT40 Tdp1-/-;hTDP1 cells with camptothecin (screen for TDP1 inhibitors); AID 686979; chicken DT40 Tdp1-/-;hTDP1 cells + 20 nM CPT, ATP luminescence, 48 h; 420,000 tested, 12% active; Potency, µM (titrated, usually from 46.2 µM), hits mostly inhibitors; note: nearly all actives have a fitted effect of over 55% in size
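Cell growth measured by CellTiter-Glo luminescence after a minimum 48 h, 37 C compound exposure with 20 nM CPT in Tdp1-knockout DT40 cells stably expressing hTDP1, seeded 400/well; qHTS titration format.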
ELG1 repair inh: inhibitors of ELG1-dependent DNA repair in HEK293T cells | HEK293T ELG1-luciferase reporter, luminescence, 16 h; DNA damage induced by 5-fluorouridine | Potency, µM (top dose mostly 46.1 µM), most hits filed as inhibitors | 330,000 tested, 2.3% active | AID 504467; note: nearly all actives have a fitted effect of over 55% in size
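Luminescence from the luciferase reporter, measured 30 min after ONE-Glo reagent at room temperature, was the read-out. Beforehand, 2,000 cells per well were exposed for 16 hr at 37 °C to 5-fluorouridine together with compound or vehicle.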
A number is an active result; n = inactive; u = inconclusive; x = no result shown; [ ] = another dose, or the depositor's remark. An excerpt weighted towards active compounds, which were near 19% of everything screened. Unless noted, calls come from the whole dose curve; as a rule, active = well fitted curve in the direction sought with a large enough effect; inconclusive = small, poorly fitted or top-dose-only effect, or another doubt; inactive = no such curve, though single readings can be large; an effect the other way counts as inactive or inconclusive.

SMILES	IL1B secr inh	HT1080-NT tox	HT1080 IDH1KD tx	DT40 TDP1 no CPT	TDP1 cell CPT	ELG1 repair inh
O=C(CCn1c(=O)oc2ccccc21)Nc1ccccc1	n	n	n	n	n	n
CNC(=S)N/N=C1\C(=O)c2cccc3cccc1c23	-98	u	u	16µM	29µM	u
CCN1/C(=C/c2ccc3cc(C)ccc3[n+]2CC)Sc2ccccc21	-99.9	5.8µM	11.6µM	0.058µM	0.0651µM	u
CC1CC(C)CN(C(=O)CSc2ncnc3sccc23)C1 (stereo not drawn)	n	n	n	n	n	n
CC(C)C(=O)N1CCN(c2ccccc2NC(=O)c2ccc3c(c2)OCCO3)CC1	n	n	n	n	n	x
COc1ccc2cc3cc(C(=O)NCCc4ccc(OC)c(OC)c4)oc3nc2c1	u	n	n	18µM	12µM	5.2µM
O=C(NCCSCc1c(F)cccc1Cl)Nc1ccccc1	-75	n	n	u	n	n
CC(=O)Nc1ccc(-c2ccnc3c2CC(C(=O)NCc2ccc(N4CCN(C)CC4)cc2)O3)cc1 (stereo not drawn)	n	n	n	u	u	x
COc1ccc(CCNC(=O)c2cc(-c3ccc(C)cc3)nc3n[nH]c(-c4ccccc4)c23)cc1OC	x	x	x	n	n	x
Cc1ccccc1-c1noc(N)c1C#N	n	u	10µM	u	26µM	n
COc1ccc(/C(N)=N/OC(=O)N2CCOCC2)cc1	n	n	n	21µM	u	n
O=S(=O)(NCc1cn2ccsc2n1)c1ccc(Oc2ccccc2)cc1	n	n	n	10µM	9.2µM	u
CC(=O)NCCNc1ccnc(-c2ccccc2C(F)(F)F)n1	x	x	x	n	n	x
CCc1nc2c(OCCOc3ccc(F)cc3)cccn2c1N(C=O)Cc1ccccc1	-59.0	u	n	u	20.6µM	x
CC(=O)c1ccc(N2CCN(S(=O)(=O)c3ccccc3)CC2)c(F)c1	n	n	n	n	n	n
COC(=O)[C@]12CCCCC=C1N(Cc1ccco1)C(=O)[C@H](CC(=O)NCc1ccc(C)o1)C2	n	n	n	u	u	x
Cc1cc(-c2ccnc(-n3ncc(C(=O)N4CCCCC4c4cccnc4)c3C3CC3)n2)c(C)s1 (stereo not drawn)	x	x	x	n	n[9.04 µM]	x
Cc1c([N+](=O)[O-])cnc(Sc2ccccc2)c1[N+](=O)[O-]	n	u	u	9.2µM	u	x
Cc1ccc(NC(=O)Nc2cccnc2)cc1Cl	u	n	n	n	u	u
COc1ccc(-c2oc3ccccc3c2C(=O)OCc2ccccc2)cc1	n	n	n	n	n	u
Cc1cnc(C(=O)OCC(=O)NC(C)CCc2ccccc2)cn1 (stereo not drawn)	n	n	n	n	n	n
COc1cccc(-c2nnc(NC(C)=O)o2)c1	n	n	n	n	n	u
Cc1cccc(NC(=O)c2cnn(-c3ccccc3)c2-n2cccc2)c1C	x	x	x	u	16µM	x
Cc1cc(C)c2c(-n3cccc3)c(C(=O)NCc3cccc(F)c3)sc2n1	x	x	x	n	n	x
Cc1cccc(C)c1NC(=O)C(c1ccccc1)N1CCN(C(=O)c2ccco2)CC1 (stereo not drawn)	n	n	n	n	n	n
COc1ccc(CNC(=O)C2CC(C)=C(C)CC2C(=O)O)cc1 (stereo not drawn)	n	n	n	9.2µM	9.2µM	n
Cc1cc(OCC(=O)NCCCN2CCOCC2)c2c(C)c(C)c(=O)oc2c1	n	n	n	n	n	n
O=C(CNc1ccc(Cl)cc1)NNC(=S)NCc1ccccc1	u	n	n	u	u	n
